HCV inhibitor = inhibitors of hepatitis C virus infection | Potency, µM (doses to about 41.8 µM), usual class: inhibitors | hit rate 3.4% among 340,000 | Huh7.5.1 HCVcc-Cre infection, luciferase reporter, 44 h
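Infectious HCV cell culture screen: compound-treated cells (1,000/well, pre-plated 4 h) are infected with HCVcc-Cre at roughly 0.5 moi and grown 44 h. Infection is quantified by luciferase signal after 15 min substrate incubation at room temperature.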
NS1 function inh = influenza NS1 inhibition | Potency, µM (top dose mostly 46.1 µM) | hit rate 0.4% among 270,000 | AID 2326; calls by dose curve; also: actives are rising curves; nearly all actives have a fitted effect of over 50% in size
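Growth recovery, yeast-based: influenza A NS1 expressed in S. cerevisiae causes slow growth, and suppressors are detected by OD600. The parent strain without NS1 is used as positive control.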
SARS PLpro yeast = inhibitors of SARS-CoV papain-like protease in yeast. S. cerevisiae expressing SARS-CoV PLpro, growth rescue. Potency, µM (series often up to 32.9 µM), usual class: activators. hit rate 0.19% among 330,000; calls by dose curve; also: nearly all actives have a fitted effect of over 55% in size
Pf growth 96h = P. falciparum growth inhibition at 96 hours; AID 504834; Potency, µM (top dose mostly 28.7 µM), usual class: inhibitors; hit rate 6.9% among 320,000; P. falciparum luciferase reporter growth, 96 h
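Compounds incubated with erythrocytes infected by luciferase-expressing P. falciparum (2% hematocrit, 0.05% parasitemia final) for 96 hours, 37 C in 5% CO2. Growth inhibition scored as decreased luciferase luminescence.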
AMA1-RON2 inh = AMA1-RON2 (P. falciparum) interaction inhibition | AlphaScreen AMA1-biotinylated RON2 peptide binding | Potency, µM (highest dose often 58.2 µM), actives largely listed as inhibitors | hit rate 0.2% among 360,000; also: nearly all actives have a fitted effect of over 45% in size
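AMA1 (3D7) with his tag at 25 nM final met compounds first, then biotinylated RON2 peptide at 25 nM; detection used donor plus acceptor beads, 10 µg/mL apiece, read by AlphaScreen after 30 min at room temperature.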
Pf growth 48h = inhibits P. falciparum growth in the first generation, 48 h. P. falciparum luciferase growth in erythrocytes, 48 h. Potency, µM (series often up to 28.7 µM), hits mostly inhibitors. hit rate 5.9% among 310,000
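Erythrocytes infected with P. falciparum carrying an integrated firefly luciferase reporter (2% hematocrit, 0.1% parasitemia final) were exposed to compounds in RPMI 1640 with 0.5% Albumax at 37 C, 5% CO2. Growth inhibition was scored as reduced luminescence.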
Numbers stand for hits; – = inactive; ? = inconclusive; · = not tested or not shown; [ ] = remark or other dose. Sampled rows, rich in hits. Any-hit rate of the full collection: about 12%. Unless noted, calls follow the shape of the dose curve; as a rule, active = well fitted curve in the direction sought with a large enough effect; inconclusive = small, poorly fitted or top-dose-only effect, or another doubt; inactive = no such curve, though single readings can be large; an effect the other way counts as inactive or inconclusive.

SMILES	HCV inhibitor	NS1 function inh	SARS PLpro yeast	Pf growth 96h	AMA1-RON2 inh	Pf growth 48h
Cc1c(-c2ccccc2)nc2ccccc2c1C(=O)O	–	–	–	–	–	–
COc1cc(CC(=O)OCC(=O)N(C)C2CCCCC2)cc(OC)c1OC	–	·	–	·	–	·
O=C(c1cccs1)N1CCc2c([nH]c3ccccc23)C1c1ccccn1 (stereo unspecified)	–	–	–	–	–	?
O=C(CNc1cccc([N+](=O)[O-])c1)N/N=C/c1ccc([N+](=O)[O-])o1	?	–	–	–	–	?
C=CCn1c2ccccc2c2nnc(SCCN3CCCCC3)nc21	–	–	–	10.4µM	–	?
CCc1nnc(NS(=O)(=O)c2ccc(NC(=O)CCC(=O)OC)cc2)s1	–	–	–	?	–	–
O=C(Nc1cccnc1)c1cc(-c2cccc(Cl)c2)on1	–	–	–	–	–	–
Cc1nc(-c2ccccn2)nc(N2CCOCC2)c1Cl	–	–	–	2.3µM	–	?
O=C(NCCN1CCCC1=O)C1CCC(=O)N(CCc2cccc(F)c2)C1 (stereo unspecified)	–	–	–	13µM	–	–
Nc1cc(N)nc(SCC(=O)NNC(=O)Cc2ccccc2)n1	–	–	–	–	–	–
O=C(NCc1cc2ccccc2[nH]1)C1CCC(=O)N(CCCN2CCCC2=O)C1 (stereo unspecified)	–	–	–	10µM	–	–
CC(C)Cc1cc(CN2CCC(CO)(Cc3ccccc3)CC2)[nH]n1	–	–	–	?	–	–
Cc1c2c(n3c(nc4ccccc43)c1C#N)N(CCN(C)C)CC2	11.2µM	–	–	–	–	2.08µM
C/C(=N/O)c1cccc(N2Cc3ccccc3C2)c1	?	–	–	?	–	13µM
CN1/C(=C\C=C\C2=[N+](C)c3ccc4ccccc4c3C2(C)C)C(C)(C)c2ccccc21	·	–	–	0.33µM	·	1.3µM
CCOC(=O)c1c(NCc2ccccc2)n[nH]c1C	–	–	–	–	–	–
CCN(CC)CCCC(C)Nc1c2ccc(Cl)cc2nc2ccc(OC)cc12 (stereo unspecified)	·	–	–	·	·	·
Cc1c(/C=N/Nc2nc3ccccc3[nH]2)c2ccccc2n1C	?	–	–	0.465µM	–	0.522µM
Cc1ccc(-n2nc(C)c3c(-c4cccs4)c(C#N)c(N)nc32)cc1	–	?	–	?	–	?
Cc1ccc(C(=O)N2CCN(c3cc(=O)[nH]nc3-c3ccccc3)CC2)cc1	–	–	–	12µM	–	?
Oc1ccc2ccccc2c1/C=N/n1cnnc1	–	–	–	–	–	–
N#CC1=C(N)C(C#N)(C#N)C(c2cccnc2)C2CC(c3ccccc3)CC=C12 (stereo unspecified)	–	–	–	12µM	–	?
CCNc1nc(NCC)nc(N/N=C/c2ccc(Br)cc2)n1	11µM	·	–	?	–	?
CC(CC(=O)N(CCC1=CCCCC1)c1c(N)n(Cc2ccccc2)c(=O)[nH]c1=O)c1ccccc1 (stereo unspecified)	–[8.37 µM]	·	–	–	–	–
O=[N+]([O-])c1cccc(C=NNc2ccccc2)c1	?	·	·	·	–	·
SMILES	HCV inhibitor	NS1 function inh	SARS PLpro yeast	Pf growth 96h	AMA1-RON2 inh	Pf growth 48h
COCCNc1nc(CSc2ccccc2)nc2sc(C)c(C)c12	25.1µM	–	–	?	–[2.32 µM]	?
COc1ccc(OC)c(S(=O)(=O)NC2CCSc3ccccc32)c1 (stereo unspecified)	–	–	–	–	–	–
O=C(O)CCCC(=O)OCCCCc1cccs1	–	–	–	5.22µM	–	–
O=C(N1CCCC1)N1CCN(c2ncnc3c(-c4ccc(Cl)cc4)nsc23)CC1	·	–	–	1.9µM	·	–
COc1ccc(NC(=O)c2sc3nc(C)nc(N4CCN(c5ccccn5)CC4)c3c2C)cc1Cl	?	–	–	–	–	1.9µM
CC(=O)C1=NN(c2ccccc2)C2(S1)S/C(=C\c1ccccc1)C(=O)N2c1ccccc1 (stereo unspecified)	?	–	–	·	–	12µM
CCC[N+]12CCC(CC1)C(C(O)(c1ccccc1)c1ccccc1)C2 (stereo unspecified)	–	–	–	5.2µM	–	?
C#CCOCCOCCOCCNc1nc(N2CCN(C(=O)Cn3cc(CC(C)O)nn3)CC2)nc(N2CCN(C(=O)[C@H]([C@@H](C)O)n3cc(CCCCN)nn3)CC2)n1 (stereo partly specified)	–	·	·	·	–	·
COc1ccccc1NC(=O)Nc1cccnc1	–	–	–	–	–	–
COc1ccc(NC(=O)c2sc3ncnc(N4CCN(c5ccccn5)CC4)c3c2C)cc1Cl	6.3µM	–	·	?	–	6.6µM
COc1ccc(C[C@@H]2c3cc(OC)c(OC)cc3CC[N@+]2(C)CCC(=O)OCCCCCOC(=O)CC[N@@+]2(C)CCc3cc(OC)c(OC)cc3[C@H]2Cc2ccc(OC)c(OC)c2)cc1OC	·	·	·	–	·	–
O=C1OCC=C1NNC(=O)c1cccnc1	–	·	–	?	–	–
Cc1[nH]c2ccc(-c3nnc(SCC(=O)c4ccc(F)cc4)o3)cc2c1C	–	–	–	?	–	–
COc1ccc(Cl)cc1NC(=O)CN1CCc2ccccc21	?	–	–	–	?	–
O=C(NCCCO)C(=O)Nc1cc2c3c(c1)CCN3C(=O)CC2	–	–	–	–	–	–
CN1CCN(/N=C/c2ccc(Br)cc2)CC1	–	·	–	–	–	–
O=C(COC(=O)CN1C(=O)C2CC=CCC2C1=O)Nc1cccc([N+](=O)[O-])c1 (stereo unspecified)	·	·	·	·	–	·
